Measured values: PubChem BioAssay AID1159580 (chemical genetic matrix, 2015)
Values joined by “and” are separate entries in the source; they are usually repeats but may differ in a detail not shown here. Equal entries are not always repeated. About 2,000 (36%) of roughly 5,500 compounds were called active. Inconclusive results (about 18%) are left out. Cut-off read from the data, not from the text of the source: active = normalized growth mostly below about 0.91 (no sharp cut-off); inconclusive = no clear call, values can overlap the other calls; inactive = mostly above about 0.92. The list shows a part of the results.

Assay: chemical genetic growth profiling, strain panel (AID 1159580);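 note: tested at 20 µM; growth read once vehicle control cultures reached saturation at 30 °C; 1 = growth at the plate median or of vehicle wells; lower values mean less growth of the strain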
Conditions: growth OD

Measured: normalized growth

Cc1ccc(N(CC2=NCCN2)c2cccc(O)c2)cc1
active: S. cerevisiae deletion strains, locus YML032C, strain rad52, hits give low values 0.819 | S. cerevisiae deletion strains, locus YNL250W, strain rad50, hits give low values 0.841 | S. cerevisiae deletion strains, locus YNL298W, strain CLA4, hits give low values 0.899
inactive: S. cerevisiae deletion strains, locus YJR075W, strain HOC1, hits give low values 0.967 | S. cerevisiae deletion strains, locus YKL009W, strain mrt4, hits give low values 0.99 | S. cerevisiae deletion strains, locus YKL068W, hits give low values 1 | S. cerevisiae deletion strains, locus YKL085W, strain MDH1 (second series), hits give low values 1.03 | S. cerevisiae deletion strains, locus YKL085W, strain MDH1, hits give low values 1.03 | S. cerevisiae deletion strains, locus YKL160W, strain elf1, hits give low values 1.01 | S. cerevisiae deletion strains, locus YKL190W, strain CNB1, hits give low values 1.01 | S. cerevisiae deletion strains, locus YKR001C, strain vps1, hits give low values 1.01 | S. cerevisiae deletion strains, locus YKR026C, strain gcn3, hits give low values 1.03 | S. cerevisiae deletion strains, locus YKR091W, strain srl3, hits give low values 1 | S. cerevisiae deletion strains, locus YLL001W, strain dnm1, hits give low values 1 | S. cerevisiae deletion strains, locus YLL026W, hits give low values 1.02 | S. cerevisiae deletion strains, locus YLL041C, strain sdh2, hits give low values 1.01 | S. cerevisiae deletion strains, locus YLR027C, strain aat2, hits give low values 1.01 | S. cerevisiae deletion strains, locus YLR039C, strain RIC1, hits give low values 1.06 | S. cerevisiae deletion strains, locus YLR058C, strain SHM2, hits give low values 1.01 | S. cerevisiae deletion strains, locus YLR102C, strain apc9, hits give low values 1.01 | S. cerevisiae deletion strains, locus YLR113W, strain HOG1, hits give low values 1.04 | S. cerevisiae deletion strains, locus YLR221C, strain rsa3, hits give low values 0.998 | S. cerevisiae deletion strains, locus YLR258W, strain gsy2, hits give low values 1 | S. cerevisiae deletion strains, locus YLR262C, strain YPT6 (second series), hits give low values 1.02 | S. cerevisiae deletion strains, locus YLR262C, strain YPT6, hits give low values 1.02 | S. cerevisiae deletion strains, locus YLR268W, strain sec22, hits give low values 0.947 | S. cerevisiae deletion strains, locus YLR320W, strain mms22, hits give low values 0.987 | S. cerevisiae deletion strains, locus YLR330W, strain CHS5, hits give low values 1.01 | S. cerevisiae deletion strains, locus YLR342W, strain FKS1 (second series), hits give low values 1.04 | S. cerevisiae deletion strains, locus YLR342W, strain FKS1, hits give low values 1.02 | S. cerevisiae deletion strains, locus YLR357W, strain rsc2, hits give low values 1.02 | S. cerevisiae deletion strains, locus YLR370C, strain arc18, hits give low values 1.01 | S. cerevisiae deletion strains, locus YLR371W, strain rom2, hits give low values 1.01 | S. cerevisiae deletion strains, locus YLR384C, strain iki3, hits give low values 1.02 | S. cerevisiae deletion strains, locus YLR418C, strain cdc73, hits give low values 0.955 | S. cerevisiae deletion strains, locus YML016C, strain PPZ1, hits give low values 1.01 | S. cerevisiae deletion strains, locus YML120C, strain ndi1, hits give low values 0.999 | S. cerevisiae deletion strains, locus YML124C, strain tub3, hits give low values 1.02 | S. cerevisiae deletion strains, locus YMR058W, strain fet3, hits give low values 1.02 | S. cerevisiae deletion strains, locus YMR078C, strain ctf18, hits give low values 1 | S. cerevisiae deletion strains, locus YMR125W, strain sto1, hits give low values 1.04 | S. cerevisiae deletion strains, locus YMR129W, hits give low values 1 | S. cerevisiae deletion strains, locus YMR205C, strain PFK2, hits give low values 1.02 | S. cerevisiae deletion strains, locus YMR223W, strain ubp8, hits give low values 0.973 | S. cerevisiae deletion strains, locus YMR231W, strain pep5, hits give low values 1.02 | S. cerevisiae deletion strains, locus YMR263W, strain SAP30, hits give low values 0.989 | S. cerevisiae deletion strains, locus YMR307W, strain GAS1, hits give low values 0.988 and 0.994 | S. cerevisiae deletion strains, locus YNL067W, strain RPL9B, hits give low values 0.967 | S. cerevisiae deletion strains, locus YNL071W, strain lat1, hits give low values 1.01 | S. cerevisiae deletion strains, locus YNL128W, strain TEP1, hits give low values 0.988 | S. cerevisiae deletion strains, locus YNL153C, strain GIM3, hits give low values 0.983 | S. cerevisiae deletion strains, locus YNL175C, strain NOP13, hits give low values 1.02 | S. cerevisiae deletion strains, locus YNL183C, strain NPR1, hits give low values 0.99 | S. cerevisiae deletion strains, locus YNL197C, strain WHI3, hits give low values 1.03 | S. cerevisiae deletion strains, locus YNL209W, strain ssb2, hits give low values 1.04 | S. cerevisiae deletion strains, locus YNL224C, strain SQS1, hits give low values 1.06 | S. cerevisiae deletion strains, locus YNL233W, strain BNI4, hits give low values 0.966 | S. cerevisiae deletion strains, locus YNL248C, strain rpa49, hits give low values 1.03 | S. cerevisiae deletion strains, locus YNL271C, strain bni1, hits give low values 0.998 | S. cerevisiae deletion strains, locus YNL307C, strain MCK1, hits give low values 0.969 | S. cerevisiae deletion strains, locus YNL322C, strain KRE1 (second series), hits give low values 1.01 | S. cerevisiae deletion strains, locus YNL322C, strain KRE1, hits give low values 1 and 0.995 | S. cerevisiae deletion strains, locus YNR049C, strain mso1, hits give low values 1.02 | S. cerevisiae deletion strains, locus YNR052C, strain pop2, hits give low values 0.998 | S. cerevisiae deletion strains, locus YOL006C, strain TOP1, hits give low values 0.967 | S. cerevisiae deletion strains, locus YOL012C, strain htz1 1.24 | S. cerevisiae deletion strains, locus YOL147C, strain pex11, hits give low values 1.01 | S. cerevisiae deletion strains, locus YOR001W, strain rrp6, hits give low values 0.993 | S. cerevisiae deletion strains, locus YOR061W, strain CKA2, hits give low values 1.02 | S. cerevisiae deletion strains, locus YOR069W, strain VPS5, hits give low values 1.06 | S. cerevisiae deletion strains, locus YOR070C, strain gyp1, hits give low values 1 | S. cerevisiae deletion strains, locus YOR080W, strain dia2, hits give low values 1.04 | S. cerevisiae deletion strains, locus YOR083W, strain WHI5 (second series), hits give low values 1.03 | S. cerevisiae deletion strains, locus YOR083W, strain WHI5, hits give low values 0.969 | S. cerevisiae deletion strains, locus YOR106W, strain vam3, hits give low values 1.03 | S. cerevisiae deletion strains, locus YOR136W, strain idh2, hits give low values 1.01 | S. cerevisiae deletion strains, locus YOR144C, strain elg1, hits give low values 1.01 | S. cerevisiae deletion strains, locus YOR184W, strain ser1, hits give low values 0.975 | S. cerevisiae deletion strains, locus YOR231W, strain MKK1, hits give low values 1.02 | S. cerevisiae deletion strains, locus YOR265W, strain rbl2, hits give low values 1 | S. cerevisiae deletion strains, locus YOR270C, strain vph1, hits give low values 1.06 | S. cerevisiae deletion strains, locus YOR290C, strain snf2, hits give low values 1.02 | S. cerevisiae deletion strains, locus YOR316C, strain cot1, hits give low values 1.01 | S. cerevisiae deletion strains, locus YPL051W, strain arl3, hits give low values 1 | S. cerevisiae deletion strains, locus YPL055C, strain LGE1, hits give low values 0.908 | S. cerevisiae deletion strains, locus YPL078C, strain atp4, hits give low values 1.02 | S. cerevisiae deletion strains, locus YPL106C, strain sse1, hits give low values 1.01 | S. cerevisiae deletion strains, locus YPL240C, strain hsp82, hits give low values 1 | S. cerevisiae deletion strains, locus YPL241C, strain CIN2, hits give low values 1.04 and 1.01 | S. cerevisiae deletion strains, locus YPL256C, strain CLN2, hits give low values 1.05 | S. cerevisiae deletion strains, locus YPR119W, strain clb2, hits give low values 1 | S. cerevisiae deletion strains, locus YPR141C, strain kar3, hits give low values 1 | S. cerevisiae deletion strains, locus YPR163C, strain tif3, hits give low values 0.991 | S. cerevisiae deletion strains, locus YPR167C, strain met16, hits give low values 1.01 | S. cerevisiae deletion strains, strain wtn01, hits give low values 0.977 | S. cerevisiae strains, strain wild type, hits give low values 1
